Source: PubChem
KB-V1 cytotox = qHTS assay for MDR1-selective chemotherapeutics: Primary screen using the drug-selected MDR subline cells KB-V1; actives 3.4% (n = 400,000); Potency, µM (titrated, usually from 46.1 µM), most hits filed as cytotoxic; AID 1347076, 2019; KB-V1 MDR cells viability, CellTiter-Glo, 72 h; further: potency means the concentration at half of the fitted maximal effect; nearly all actives have a fitted effect of over 60% in size
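Following 72 h at 37 degrees C with compound, KB-V1 cell viability was read by CellTiter-Glo luminescence, medium being phenol-red-free DMEM plus 10% FBS; concentration-response parameters came from normalized, curve-fitted qHTS data.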
Giardia kill = Small Molecules that selectively kill Giardia lamblia: qHTS. actives 0.15% (n = 340,000). Giardia lamblia trophozoite viability. activity change, % at 7.66 µM, hits read low; in the data active means activity change below about -80%; inconclusive means between about -30% and that limit;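 further: parasites exposed to compound for two days anaerobically before the ATP read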
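Anaerobic 48 hrs incubation at 37 deg C of 100 trophozoites/well with test compounds; ATPLite 1-Step luminescence, 15-30 min RT, reports cellular ATP as viability.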
Nrf2 inh = Nrf2 qHTS screen for inhibitors | A549 ARE-Fluc reporter, luciferase luminescence, 18-24 h | Potency, µM (doses to about 46 µM), for inactives: top-dose activity change, negative = inhibition, most hits filed as inhibitors | actives 2.1% (n = 360,000) | AID 504444, 2011; further: potency means the concentration at half of the fitted maximal effect; nearly all actives have a fitted effect of over 60% in size
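Reporter: ARE-Fluc in A549. Exposure: 18-24 h, 37 °C, 5% CO2, 5% FBS OPTI-MEM. Readouts: fluorescent cytotoxicity (CellTiter-Fluor), then luminescent Nrf2 signal after BugLite.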
A549 tox = Nrf2 qHTS screen for inhibitors: counterscreen for cytotoxicity. Potency, µM (top dose mostly 46 µM), inactives show at the highest dose activity change, negative = cytotoxicity, actives largely listed as inhibitors. A549 ARE-Fluc cells, CellTiter-Fluor viability, 18-24 h. actives 0.16% (n = 390,000); further: potency means the concentration at half of the fitted maximal effect
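Cytotoxicity counterscreen: CellTiter-Fluor fluorescence was measured in A549 ARE_Fluc cells after 18-24 h of compound exposure in a concentration series. The subsequent BugLite luminescent read reports ARE-luciferase activity.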
PI4K2A block = qHTS for small molecular inhibitors of PI4K2A | Phosphatidylinositol 4-kinase type 2-alpha (Homo sapiens), Q9BTU6 | purified PI4K2A, ADP-Glo luminescence, 1 h; hits give low values | activity change, negative = inhibition, % at 76.9 µM | actives 0.13% (n = 420,000); in the data active means activity change below about -50%; inconclusive means mostly about -30% to -49%;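 further: -100% = wells without enzyme as full effect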
Target sequence (Q9BTU6 whole entry, looked up): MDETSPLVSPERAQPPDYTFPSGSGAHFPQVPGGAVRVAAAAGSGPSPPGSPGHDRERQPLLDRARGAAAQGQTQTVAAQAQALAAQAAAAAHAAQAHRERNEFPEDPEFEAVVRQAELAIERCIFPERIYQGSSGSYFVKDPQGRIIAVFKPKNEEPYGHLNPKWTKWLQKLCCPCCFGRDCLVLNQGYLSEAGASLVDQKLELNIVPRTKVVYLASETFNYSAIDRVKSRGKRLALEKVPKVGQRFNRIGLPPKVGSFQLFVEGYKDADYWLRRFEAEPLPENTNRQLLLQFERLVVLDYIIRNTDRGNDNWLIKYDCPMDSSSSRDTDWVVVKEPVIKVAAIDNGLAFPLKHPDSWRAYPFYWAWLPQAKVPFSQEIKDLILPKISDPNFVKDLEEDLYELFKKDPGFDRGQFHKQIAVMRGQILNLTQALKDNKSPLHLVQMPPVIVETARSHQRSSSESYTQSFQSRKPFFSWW
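ADP-Glo luminescence measured ADP generated by PI4K2A enzyme (4 ug/mL before mixing) with 1.2 mM PI substrate (pre-mix) and 300 microM ATP (pre-mix). Tris pH7.5 buffer with MgCl2, Triton X-100; 1 h reaction at ambient temperature.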
KB-3-1 tox = qHTS assay for MDR1-selective chemotherapeutics: Primary screen using the parental adenocarcinoma cell KB-3-1; actives 1.4% (n = 400,000); AID 1347075, 2019; Potency, µM (highest dose often 46.1 µM), actives largely listed as cytotoxic; KB-3-1 viability, CellTiter-Glo ATP luminescence, 72 h; further: potency means the concentration at half of the fitted maximal effect; nearly all actives have a fitted effect of over 60% in size
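Screening of KB-3-1 cells (DMEM, 10% FBS, phenol-red free) ran from lowest to highest compound concentration; after 72 h at 37 °C viability was read luminescently and curves fitted.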
Starred values were filed as active, the others as inactive; i = inactive; ? = inconclusive; / = not tested or not shown; ! = a repeat was not active. Shown are actives, neighbours in structure and some others; about 5.7% of the full set was active somewhere. Unless noted, the call rests on the fitted dose curve; in most records, active means well fitted curve in the direction sought with a large enough effect; inconclusive means small, poorly fitted or top-dose-only effect, or another doubt; inactive means no such curve, though single readings can be large; an effect the other way counts as inactive or inconclusive. Unless noted, on the % scale 0 is the no-effect control and ±100 the full control effect.

SMILES	KB-V1 cytotox	Giardia kill	Nrf2 inh	A549 tox	PI4K2A block	KB-3-1 tox
CCc1noc(C)c1C(=O)Nc1ccc(C)c(S(=O)(=O)N2CCCCCC2)c1	7.3µM*	8	?	0%	1	i
O=C1/C(=C\c2ccc3ccccc3c2)CCCc2ccccc21	7.3µM*	-19	16%	-3%	2	5.2µM*
Cc1ccc2nc(-c3ccccc3)cc(C(=O)Nc3cccnc3)c2c1	2.9µM*	-5	10%	-7%	6	i
O=c1c2c(-c3cccs3)csc2ncn1/N=C/c1ccc(OC(F)F)cc1	15µM*	8	9.2µM*	?	-4	i
COc1ccc(N2CCN(C(=O)c3ccc(COc4ccc([N+](=O)[O-])cc4)o3)CC2)cc1	/	13	23µM*	-18%	3	/
CCOc1ccc(C2c3c(-c4ccccc4O)n[nH]c3C(=O)N2Cc2ccncc2)cc1 (stereo not drawn)	i	/	-8%	-2%	-4	?
Cc1ccc(C(=O)N/C(=C\c2ccc(-c3ccc(Br)cc3)o2)C(=O)NCCCN(C)C)cc1	?	3	?	?	-2	5.8µM*
Cc1ccc(C(=O)Cc2ccccc2)cc1	i	10	?	10%	-5	i
Cc1ccc(Cl)cc1NS(=O)(=O)c1ccc2oc(=O)c3ncn(C)c3c2c1	/	/	?	-3%	-14	/
Fc1cc(F)cc(Nc2nc(NC3CCCC3)nc(C3CO3)n2)c1 (stereo not drawn)	/	/	12%	2%	/	/
C/C(=N\NC(=O)CSCc1ccc([N+](=O)[O-])cc1)c1ccccc1O	21µM*	17	?	-6%	2	i
COc1ccc(CC2(CO)COc3ccccc3C2=O)cc1 (stereo not drawn)	13µM*	2	-7%	-11%	-4	?
Cc1ccccc1OCc1occc1C(=O)Nc1cccc(-n2cnnn2)c1	?	1	?	5%	-7	16µM*
O=C(C[N+]1(CCc2ccccc2)CCOCC1)c1ccccc1	i	/	/	/	/	i
CCC(NC(=O)Cn1c(-c2ccccc2)cc(C(C)=O)c1C)c1ccccc1 (stereo not drawn)	/	/	/	/	-8	/
COc1ccc(S[C@]2(C(=O)N3CCOCC3)CC(=O)N(c3ccc(Cl)cc3)[C@@H]2c2ccc(OC)cc2)cc1	/	/	/	/	-4	/
CCN1CCN(Cc2c(O)ccc3c2O/C(=C\C=C\c2ccccc2)C3=O)CC1	?	3	0%	0%	-2	16µM*
O=C(Cn1nc(C(F)(F)F)c2c1CCC2)Nc1ccccc1C(F)(F)F	i	5	-10%	-7%	-2	i
Cc1nn(-c2ccccc2)c(C)c1/C=N/NC(=O)CSc1nc2ccccc2c(=O)n1-c1ccc(Br)cc1	23µM*	0	26µM*	18µM*	4	?
O=C(C1=C[C@H](c2ccc3c(c2)OCO3)C[C@H](OCc2ccc(CO)cc2)O1)N1CCN(Cc2ccc3c(c2)OCO3)CC1	i	13	21µM*	-7%	4	?
O=C(CSc1nc2ccccc2c(=O)[nH]1)N1CCN(S(=O)(=O)c2ccccc2)CC1	i	14	-4%	20%	1	i
FC(F)(F)c1cccc(N2CCN(C(=S)Nc3nccc4ccccc34)CC2)c1	/	/	/	/	0	/
Cc1ccccc1NC(=O)[C@@H]1CC(=O)O[C@@H]1c1ccccc1	/	/	/	/	-5	/
COc1ccc(NS(=O)(=O)c2cc(NC(=O)/C=C/c3ccccc3OC)ccc2N2CCCCC2)cc1	5.2µM*	3	?	15%	2	i
CN(C)C(=O)c1ccc(NC(=O)c2cccc(S(=O)(=O)N3CCCCCC3)c2)cc1	?	-13	?	-2%	3	i
SMILES	KB-V1 cytotox	Giardia kill	Nrf2 inh	A549 tox	PI4K2A block	KB-3-1 tox
O=C(NCc1cccnc1)c1ccc(COc2ccc(Cl)cc2Cl)o1	i	-4	?	-13%	2	i
CCS(=O)(=O)c1ccc(OC)c(C(=O)OC)c1	/	/	/	/	1	/
CCOC(=O)c1ccc(N(CCC2CO2)S(=O)(=O)c2ccc(C)cc2)cc1 (stereo not drawn)	21µM*	4	-23%	-6%	-2	i
O=[N+]([O-])c1ccc(O)c(N=Cc2sc3ccccc3c2O)c1	4.1µM*	11	1%	-17%	-1	16µM*
Cc1sc2ncnc(N3CCN(S(=O)(=O)c4ccc(C(C)(C)C)cc4)CC3)c2c1C	i	-6	?	?	-2	21µM*
O=C(CCl)N1c2ccccc2SCC1c1ccccc1 (stereo not drawn)	i	1	26µM*	?	18	?
Cc1ccc(OCC(=O)Nc2cccc(-c3nnc(-c4ccccc4)o3)c2)cc1	2.3µM*	3	4%	2%	3	i
Cc1ccnc2ccc(Br)cc12	i	/	/	/	/	i
COc1ccccc1NS(=O)(=O)c1ccc2c(c1)CCC(=O)N2	/	/	3%	9%	/	/
CCC(=O)N/C(N)=N/c1nc(C)c2cc(C)c(C)cc2n1	i	-3	-15%	-1%	-1	i
O=C(COC(=O)CC1c2ccccc2CCN1S(=O)(=O)c1ccc(F)cc1)Nc1ccccc1 (stereo not drawn)	i	5	2%	1%	-3	i
CC(C)(C)c1cc(CN2CCCC(O)C2)c(O)c(C(C)(C)C)c1 (stereo not drawn)	16µM*	-18	/	?	1	?
COc1cc2nc(N3CCCN(C)CC3)nc(NC3CCN(Cc4ccccc4)CC3)c2cc1OC	?	/	/	/	-5	?
CCOC(=O)Nc1sc2c(c1C(N)=O)CCCC2	i	/	/	/	/	i
CSc1ncccc1C(=O)Nc1cc(Cl)ccc1N1CCOCC1	21µM*	-2	1%	14%	5	?
O=C(Nc1ccc(S(=O)(=O)Nc2cnc3ccccc3n2)cc1)c1ccc(Cl)cc1Cl	i	7	?	-1%	5	i
Cc1ccc(S(=O)(=O)N2CCCCC2CCNC(=O)C(=O)NCc2ccccc2)cc1 (stereo not drawn)	4.1µM*	6	?	?	-1	3.7µM*
Cc1cccc2[nH]cc(/C=C3/C=Nc4ccccc43)c12	i	/	/	/	/	i
